Screens (PubChem)
PfHsp90 set2: growth inhibition of yeast expressing Plasmodium Hsp90. 310,000 compounds, 0.32% hits. S. cerevisiae expressing PfHsp90, BacTiter-Glo ATP, 48 h; yeast lacking PDR1 and PDR3 efflux regulators. inhibition, % at 9.4 µM;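 active = every replicate shows inhibition above about 80%, whatever the replicate mean, limit read from the data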;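 also: 0% = DMSO neutral controls and 100% = 20 µM radicicol positive controls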
tim10-1 inh: inhibits growth of tim10-1 mutant yeast | inhibition, % at 20 µM | AID 463190 | S. cerevisiae tim10-1 ts strain growth, BacTiter-Glo, 24 h | 330,000 compounds, 2.2% hits;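 active = inhibition of at least 40%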;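 also: mutant grown at 25 °C; 0% = DMSO wells with yeast and 100% = wells holding no yeast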
NLRP3 yeast inh: inhibitors of NALP3 inflammasome in yeast | Yeast reconstituted NLRP3/ASC/caspase-1, beta-gal luminescence, 24 h | inhibition, % at 10 µM | 330,000 compounds, 0.39% hits | AID 2825;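 active = inhibition of 50% or more; inactive = inhibition below 50%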;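 also: plate controls were induced DMSO wells for no effect and uninduced yeast grown without galactose for full effect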
TIM10 inh: growth inhibitors of TIM10 yeast strain; S. cerevisiae TIM10 strain growth, BacTiter-Glo luminescence, 24 h; inhibition, % at 10 µM; 330,000 compounds, 1.4% hits;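 active = inhibition of 40% or more at the single tested concentration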;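 also: wild-type TIM10 isogenic control strain grown at permissive 25 °C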
tim23-1 inh: inhibits growth of tim23-1 mutant yeast. AID 463212. inhibition, % at 20 µM. S. cerevisiae tim23-1 growth, BacTiter-Glo luminescence, 24 h. 330,000 compounds, 1.3% hits;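 active = growth inhibition of the mutant yeast at or above 50%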;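 also: temperature-sensitive mutant grown at 25 °C; plate controls were DMSO-treated mutant yeast for no effect and medium wells lacking yeast for full effect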
tim10-1 conf: confirmation of tim10-1 mutant yeast growth inhibitors; 7,400 compounds, 56% hits; AID 463213; inhibition, % at 20 µM; S. cerevisiae tim10-1 ts strain growth, BacTiter-Glo, 24 h; shares compounds with tim10-1 inh;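 active = inhibition of yeast growth at or above a set limit in either of two repeat tests at 20 µM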;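 also: tim10-1 mutant grown at permissive 25 °C to find synthetic lethal compounds; 0% = DMSO yeast wells and 100% = medium wells without yeast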
TIM10 conf: confirmation of TIM10 yeast growth inhibitors. shares compounds with TIM10 inh. 4,600 compounds, 63% hits. S. cerevisiae tim10 strain growth, BacTiter-Glo luminescence, 24 h. AID 463215. inhibition, % at 10 µM;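 active = inhibition of yeast growth at or above a set limit in either of two replicates at 10 µM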;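 also: this counterscreen used the strain with wild-type TIM10; 0% = yeast with DMSO and 100% = medium wells lacking yeast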
tim23-1 confirm: confirmation of tim23-1 mutant yeast growth inhibitors | 4,400 compounds, 83% hits | inhibition, % at 20 µM | S. cerevisiae tim23-1 growth, BacTiter-Glo luminescence, 24 h | AID 463218 | shares compounds with tim23-1 inh;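 active = inhibition above about 39% in either of two replicate wells at 20 µM, limit read from the data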;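 also: temperature-sensitive tim23-1 mutant grown at 25 °C; 0% = DMSO wells with yeast and 100% = medium wells without yeast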
* = called active by the depositor; / = no result shown. This is a sample that favours compounds with a hit; in the whole collection about 3.7% have one here.

SMILES	PfHsp90 set2	tim10-1 inh	NLRP3 yeast inh	TIM10 inh	tim23-1 inh	tim10-1 conf	TIM10 conf	tim23-1 confirm
Cc1cc(=O)oc2c(C(=O)/C=C\c3cccs3)c(O)ccc12	-70.4	53.8*	14.3	55.7*	73.2*	79.5*	64.1*	66.3*
O=C1C=CC(=O)N1N(c1ccccc1)c1ccccc1	95.9*	65.5*	3.4	53.6*	54.9*	66.9*	61.3*	47.2*
CCCn1c(=O)n(C)c(=O)c2c(SC(C)C(=O)NCC3CCCO3)nc(CC(C)C)nc21 (centres undefined)	18.8	10.9	3.1	10.1	24.1	/	/	/
O=C1C2C(C(=O)N1/N=C/c1ccc([N+](=O)[O-])o1)C1C=CC2C12CC2 (centres undefined)	4.0	56.5*	14.7	43.5*	63.9*	49.8*	-14.0	62.5*
COc1ccc(/C=C/c2nc3ccccc3n2C)cc1	22.0	56.8*	22.4	70.2*	66.0*	49.2*	67.3*	46.6*
Cc1ccc(O)c(NC(=O)C2CC(c3c(F)cccc3Cl)=NO2)c1 (centres undefined)	-31.1	44.4*	2.5	25.0	54.4*	25.6	/	60.2*
Cc1cccc(CSc2nnc(-c3ccccn3)n2N)c1	17.3	5.0	8.0	15.8	21.8	/	/	/
Cc1ccc(S(=O)(=O)NC(=O)c2ccccc2C)cc1	7.3	-6.2	8.2	9.9	-0.1	/	/	/
Cc1cccc(N2CCN(S(=O)(=O)c3ccc4c(c3)NC(=O)C(C)S4)CC2)c1C (centres undefined)	-51.7	50.4*	3.8	9.8	54.7*	21.3	/	34.0
FC(F)(F)c1ccncc1-c1nnnn1-c1ccc(Cl)cc1	2.4	6.1	-5.2	8.3	-2.9	/	/	/
Cn1c(SCC(=O)NC(=O)Cc2ccccc2)nnc1-c1ccc(F)cc1	5.2	-8.5	9.8	-4.0	-5.7	/	/	/
CCOC(=O)C1=C(SCC)c2cc3c(n2C1=O)CCCC3	24.7	65.2*	23.4	58.6*	59.0*	48.1*	-12.2	60.9*
NC(=O)c1ccc(NC(=O)COC(=O)C2COc3ccccc3O2)cc1 (centres undefined)	10.3	-1.6	5.2	-2.7	-1.3	/	/	/
S=C(NCc1ccco1)Nc1ccc(Oc2ccc(Cl)cc2)cc1	14.2	46.3*	1.7	37.5	62.6*	60.1*	/	75.6*
COc1ccc2oc(C(=O)OCC(=O)NC(C)(C#N)C3CC3)c(C)c2c1 (centres undefined)	35.7	6.4	12.9	21.4	23.5	/	/	/
Cc1ccsc1/C=C/c1n[nH]c(=O)c(C#N)c1C	-13.9	10.5	-10.5	-10.1	13.6	/	/	/
CCCc1cc(=O)oc2cc(OC(C)C(=O)NCc3ccccn3)c(Cl)cc12 (centres undefined)	6.6	18.7	5.2	-11.2	4.3	/	/	/
CCc1[nH]nc2c1C(c1ccc(Br)s1)C(C#N)=C(N)O2 (centres undefined)	12.8	85.5*	47.7	74.7*	82.2*	82.9*	-21.9	79.9*
C=CCn1c(O)c(N=NC(=O)CNC(=O)c2ccncc2)c2ccccc21	-0.8	0.5	5.2	-8.2	-7.1	/	/	/
CCCCn1c(=O)[nH]c(=O)c2c1nc(Cn1ncc(Cl)c(Cl)c1=O)n2CCC	0.5	14.7	5.3	-4.1	2.8	/	/	/
O=c1oc2cc(Oc3c([N+](=O)[O-])cc(C(F)(F)F)cc3[N+](=O)[O-])ccc2c2c1CCCC2	/	71.9*	29.3	68.5*	75.9*	64.6*	73.5*	78.7*
COc1ccccc1C/C(N)=N/OC(=O)c1ccc(C)c([N+](=O)[O-])c1	-32.2	69.1*	31.1	85.7*	75.2*	42.8*	85.9*	41.5*
N#CC1=C(N)OC(c2ccccc2)=C(C#N)C1c1ccc2c(c1)OCO2 (centres undefined)	-34.5	62.4*	-15.7	82.2*	71.9*	56.4*	70.8*	74.6*
